High-throughput results: PubChem BioAssay, several laboratories
Rows were chosen to be rich in hits. Some 4.8% of all compounds tested hit in one or more screens of this group.
CSC inhib – cancer stem cell viability inhibitors, primary screen, luminescence; cancer stem cell-like cells viability; inhibition, % at 7.5 µM; 300,000 tested, 1.1% active; AID 2717, 2010; in the data active means inhibition above about 75%; inconclusive means no clear call, values can overlap the other calls; tested in HMLE shEcad cells
MPTP inh – mitochondrial permeability transition pore inhibitors, primary screen, biochemical, isolated mouse mitochondria, absorbance; Ca2+ swelling absorbance, 30 min; 360,000 tested, 1.4% active; inhibition, % at 10 µM;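 active means inhibition of 50% or more, scaled per plate between neutral and stimulator controls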
Beta apoptosis – inhibitors of cytokine-induced beta cell apoptosis, primary screen, luminescence. INS-1E cytokine-induced death, ATP luminescence, 48 h; percent of positive-control rescue, neutral wells zero. protection from apoptosis, % (no concentration beside the values). 300,000 tested, 0.8% active. AID 435005, 2010;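 active means Every replicate reaches about 75%, or at least half do and their mean reaches it too, limit read from the data; inconclusive means At least half of replicates reach the limit but their mean does not; inactive means Under half of replicates reach the limit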;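 further: higher means more ATP so stronger rescue from cytokine killing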
Mdm2 MdmX PPI – inhibitors of human Mdm2-MdmX association, primary screen, cell-based, luminescence, split luciferase, SaOS-2, uHTS | Protein Mdm4 (Homo sapiens) + E3 ubiquitin-protein ligase Mdm2 (Homo sapiens), … | SaOS-2 split-luciferase Mdm2/MdmX complementation | inhibition, % at 8 µM | 330,000 tested, 3% active | AID 485346, 2010;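 active means inhibition of at least 50% at 8 µM in the primary screen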
Target sequence (O15151 whole entry, looked up): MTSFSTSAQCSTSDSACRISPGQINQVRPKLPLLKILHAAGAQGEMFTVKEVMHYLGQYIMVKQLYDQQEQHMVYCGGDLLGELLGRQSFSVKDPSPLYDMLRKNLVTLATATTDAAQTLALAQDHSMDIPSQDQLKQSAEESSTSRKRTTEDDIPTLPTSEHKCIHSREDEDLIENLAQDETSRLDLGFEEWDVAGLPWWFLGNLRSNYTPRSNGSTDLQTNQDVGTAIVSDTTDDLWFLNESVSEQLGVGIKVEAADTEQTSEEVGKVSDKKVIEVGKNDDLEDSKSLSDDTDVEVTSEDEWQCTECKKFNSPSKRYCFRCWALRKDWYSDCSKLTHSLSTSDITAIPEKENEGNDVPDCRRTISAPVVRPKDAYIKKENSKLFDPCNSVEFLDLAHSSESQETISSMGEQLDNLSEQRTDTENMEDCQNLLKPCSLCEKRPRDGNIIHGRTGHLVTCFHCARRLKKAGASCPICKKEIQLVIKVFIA
Target sequence (Q00987 whole entry, looked up): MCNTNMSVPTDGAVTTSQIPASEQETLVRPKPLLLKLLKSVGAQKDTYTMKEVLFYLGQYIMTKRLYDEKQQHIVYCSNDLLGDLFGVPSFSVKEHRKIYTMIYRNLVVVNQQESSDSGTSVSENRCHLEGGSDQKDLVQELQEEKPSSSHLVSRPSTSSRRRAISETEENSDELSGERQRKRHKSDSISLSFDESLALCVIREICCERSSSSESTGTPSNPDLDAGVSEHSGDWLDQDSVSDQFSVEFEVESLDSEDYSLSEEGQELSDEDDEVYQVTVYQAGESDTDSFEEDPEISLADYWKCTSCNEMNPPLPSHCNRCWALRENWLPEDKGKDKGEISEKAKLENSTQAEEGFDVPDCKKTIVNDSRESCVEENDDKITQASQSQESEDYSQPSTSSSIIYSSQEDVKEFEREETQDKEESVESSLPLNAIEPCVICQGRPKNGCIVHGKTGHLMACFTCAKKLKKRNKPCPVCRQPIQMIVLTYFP
Calb FLC – C. albicans growth inhibition with fluconazole, primary screen, CaCi-2 strain, Alamar Blue fluorescence; AID 1979, 2009; 300,000 tested, 0.57% active; growth inhibition, % (no concentration beside the values); C. albicans CaCi-2 (fluconazole-resistant clinical isolate) + fluconazole, 48 h;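 active means growth inhibition above about 58% in most replicates, limit read from the data, passing the limit was not always enough; inconclusive means exactly half the replicates above a set limit; inactive means most replicates below a set limit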;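 further: all wells also contain fluconazole at 8 µg/ml as a sub-toxic cotreatment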
MPTP counter – fluorescence retest of MPTP screen hits in isolated mitochondria, single concentration; AID 624504, 2012; 5,000 tested, 78% active; shares compounds with MPTP inh; inhibition, % at 10 µM; membrane potential, Rhodamine 123 fluorescence; in the data active means inhibition above about 22%
MPTP abs DR – mitochondrial permeability transition pore inhibitors, dose response, biochemical, absorbance, uHTS hits. AID 651561, 2012. shares compounds with MPTP inh. isolated mitochondria swelling. 780 tested, 58% active. IC50, µM; in the data active means IC50 below about 20 µM
MPTP cs DR – fluorescent counter-screen in isolated mitochondria, dose response, counter-screen for MPTP inhibitor project, biochemical, fluorescence, uHTS hits | shares compounds with MPTP inh | isolated mitochondria counterscreen, fluorescence read-out | IC50, µM | 780 tested, 49% active | AID 651564, 2012; in the data active means IC50 below about 80 µM
Large screens that a line does not name were inactive (follow-up assays come after a bar, where shown).

Cc1cc(C)n(-c2nc(-c3ccc(Cl)c(Cl)c3)cs2)n1	MPTP inh 60 | MPTP counter inactive | MPTP abs DR inactive | MPTP cs DR inactive
COc1ccc([C@H]2CC(=O)C=C(c3ccc(SC)cc3)C2)cc1	none (no result: Calb FLC)
CC(Cc1cccs1)NC(=S)Nc1ccc(Cl)c(Cl)c1 (stereo not given)	MPTP inh 80 | MPTP counter 94
COCC1CCCCN1C(=O)c1cc(COc2ccc3ncccc3c2)on1 (stereo not given)	MPTP inh 100, Beta apoptosis 86 | MPTP counter 101
OC(COc1ccc(Br)cc1)CN1CCC(Cc2ccccc2)CC1 (stereo not given)	MPTP inh 64 | MPTP counter inactive | MPTP abs DR 6.3 | MPTP cs DR 34
COc1ccc(/C=C/C(=O)Nc2ccccc2C(=O)NCC(c2ccc(OC)cc2)N(C)C)cc1 (stereo not given)	MPTP inh 76 (no result: Beta apoptosis) | MPTP counter inactive | MPTP abs DR 12 | MPTP cs DR inactive
O=C1CSC(=S)N1Cc1ccccc1	none (no result: CSC inhib, Beta apoptosis, Mdm2 MdmX PPI, Calb FLC)
COc1ccc(-c2noc(CCCCC(=O)N3CCN(c4cc(C)ccc4C)CC3)n2)cc1	MPTP inh 97 (no result: CSC inhib, Beta apoptosis, Calb FLC) | MPTP counter 104
CCc1ccc(OCC(=O)NC(NC(=S)Nc2ccccc2OC)C(Cl)(Cl)Cl)cc1 (stereo not given)	MPTP inh 92.2 | MPTP counter 89.1
CC(C)(C)C1(C)OC(=O)C(=Cc2ccc(OCC(=O)Nc3ccccc3)cc2)C(=O)O1 (stereo not given)	MPTP inh 67 | MPTP counter inactive
O=S(=O)(Nc1nc2ccccc2nc1N1CCN(c2ccccc2F)CC1)c1ccc(Cl)cc1	CSC inhib inconclusive, MPTP inh 79 | MPTP counter 88
COc1ccc([N+](=O)[O-])cc1NC(=O)C(C)c1ccccc1 (stereo not given)	none
Cc1cc(C(=O)CSc2nnc(-c3cccs3)o2)c(C)n1-c1ccccc1	MPTP inh 51.5 | MPTP counter 45.4
CCCCCNC(=O)C(c1ccnc2ccccc12)n1c(=O)c(-c2ccccc2)nc2ccccc21 (stereo not given)	none (no result: CSC inhib, Beta apoptosis, Mdm2 MdmX PPI, Calb FLC)
COc1cccc(/C=N/NC(=S)Nc2cccc(S(=O)(=O)N(C)C)c2)c1	none
OC(CNCC1CCCO1)Cn1c2ccccc2c2ccccc21 (stereo not given)	MPTP inh 73.5 | MPTP counter inactive | MPTP abs DR 10.3 | MPTP cs DR inactive
CCOc1cc(S(=O)(=O)n2ccnc2)ccc1Cl	none
CCCCc1ccc(NC(=S)Nc2cccnc2)cc1	MPTP inh 80 (no result: Beta apoptosis) | MPTP counter 73
COc1ccc(CN(C)CCCn2cnc(C(=O)Nc3ccc(C)c(C)c3)n2)cc1OC	none (no result: CSC inhib, Beta apoptosis, Mdm2 MdmX PPI, Calb FLC)
CCOc1ccccc1/C=N/Nc1ccnc(=O)[nH]1	none
Cc1ccccc1OCCCCc1c(C)n[nH]c1C	MPTP inh 101 | MPTP counter 98
COc1ccc(NC(=S)NNC(=S)Nc2cccc(C(F)(F)F)c2)cc1	MPTP inh 69 | MPTP counter 72
Cc1cc2c(NCCc3ccccc3)ncnc2s1	MPTP inh 103, Beta apoptosis 108 | MPTP counter 95
O=c1onc(-c2ccccc2)n1Cc1ccc([N+](=O)[O-])cc1	none (no result: CSC inhib, Beta apoptosis, Mdm2 MdmX PPI, Calb FLC)
O=C(Nc1cccc(S(=O)(=O)Nc2ccc(Cl)cc2)c1)c1cc2c(s1)CCCC2	CSC inhib 117.4, MPTP inh 97.3 | MPTP counter 82.8
CSC1=NC=C(C#N)C2=NC(c3c(Cl)cccc3Cl)NN12 (stereo not given)	none (no result: CSC inhib, Beta apoptosis, Mdm2 MdmX PPI, Calb FLC)
CC1(c2nnnn2Cc2ccccc2)CCC(=O)N1CCCn1ccnc1 (stereo not given)	none (no result: CSC inhib, Beta apoptosis, Mdm2 MdmX PPI, Calb FLC)
CC(C)(C)c1ccc(OCc2ccc(C(=O)N/N=C3\CC4CC=CC34)cc2)cc1 (stereo not given)	MPTP inh 55 | MPTP counter inactive | MPTP abs DR inactive | MPTP cs DR 25
Cc1ccc(S(=O)(=O)N2CCN(C(=O)CN3CCN(c4ccc(O)cc4)CC3)CC2)cc1	none (no result: CSC inhib, Beta apoptosis, Mdm2 MdmX PPI, Calb FLC)
Cc1c(C)n(Cc2ccccc2)c2ccc(C(=O)OCCCN(C)C)cc12	MPTP inh 78 | MPTP counter inactive
